# PubChem BioAssay (Tox21)
# A number with no mark means an inactive call. Results filed as inconclusive are left out. Entries that show only a call come without a potency. The source made the active and inactive calls. Unless noted, calls follow the shape of the dose curve; as a rule, active = well fitted curve in the direction sought with a large enough effect in the repeat runs; inconclusive = weak or mixed curves; inactive = no such curve, though single readings can be large; an effect the other way counts as inactive or inconclusive.
# Assays:
# [1] = qHTS assay to identify small molecule agonists of the hypoxia (HIF-1) signaling pathway - cell viability counter screen (AID 1224844; calls by dose curve; also: nearly all actives have a fitted effect of over 50% in size); conditions: HRE-bla ME-180 viability, CellTiter-Glo luminescence, 17 h; series mostly up to 76.8 µM
# Summary of the method: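 Multiplexed with the HRE beta-lactamase assay, this viability read used CellTiter-Glo luminescence (30 min, RT) on HRE-bla ME-180 cells treated 17 hrs with compounds in 0.5% dialyzed FBS medium.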
# [2] = qHTS assay to identify small molecule agonists of H2AX (AID 1224845; active = well fitted activation curve with a large enough effect in the signal ratio in the repeat runs, not every such curve was filed as active; the % refers to the signal ratio); conditions: CHO-K1 phospho-H2AX Ser139 HTRF, 3 h; series mostly up to 154 µM
# Summary of the method: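 Phospho-H2AX Ser139 measured by HTRF (ex 320 nm; em 665 and 620 nm) after 24 hr antibody incubation. Compounds, 15 concentrations, 0.76% DMSO, were applied to CHO-K1 cells for 3hr at 37C before lysis.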
# [3] = qHTS assay to identify small molecule agonists of the hypoxia (HIF-1) signaling pathway (AID 1224846; active = well fitted activation curve with a large enough effect in the signal ratio in the repeat runs, not every such curve was filed as active; the % refers to the signal ratio); conditions: HRE-bla ME-180 cells, beta-lactamase ratio, 17 h; series mostly up to 76.8 µM
# Summary of the method: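 Hypoxia-pathway activation was scored as increased beta-lactamase from an HRE-controlled reporter in ME-180 cells; plated at 2,000 cells per well with 0.5% dialyzed FBS, they were exposed 17 hrs to compounds and then given CCF4-AM.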
# [4] = qHTS assay to identify small molecule agonists of H2AX - cell viability counter screen (AID 1224847; calls by dose curve;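 also: wild-type CHO-K1 cells; top concentration of the series differs between compounds; nearly all actives have a fitted effect of over 30% in size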); conditions: CHO-K1 viability, CellTiter-Glo luminescence, 3 h; series mostly up to 154 µM
# Summary of the method: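 For this counter screen, overnight-attached CHO-K1 cells received test compounds (15 concentrations, 0.76% DMSO final); 3 hr later at 37C, CellTiter-Glo reagent was added and luminescence recorded after 30 min at room temperature.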
# [5] = qHTS assay to identify small molecule antagonists of the estrogen related receptor (ERR) signaling pathway from Tox21 library (AID 1224848); conditions: ERR reporter cell line, luciferase antagonist mode, 18 h; series mostly up to 92.4 µM; also: nearly all actives have a fitted effect of over 50% in size; also: potency is read from the fitted curve at half-maximal effect
# Summary of the method: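 Reading was by luminescence 30 min after ONE-Glo addition. Before that, ERR cells at 2,000 per well had rested 6 h at 37 C/5% CO2 and then received pin-tooled compounds in DMSO for 18 h at 37 C.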
# [6] = qHTS assay to identify small molecule agonists of the estrogen related receptor (ERR) signaling pathway from Tox21 library (AID 1224849; calls by dose curve; also: nearly all actives have a fitted effect of over 15% in size); conditions: ERR reporter cell line, ONE-Glo luciferase, 18 h; at 92.4 µM (top of the series) unless noted
# Summary of the method: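 Six hours post-seeding at 37 C/5% CO2, ERR cells receive DMSO-solubilised compounds; after 18 h at 37 C, ONE-Glo reagent is applied and luminescence recorded.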
# [7] = qHTS RealTime-Glo MT Cell Viability Assay in HepG2 cells - 24 hour (AID 1224867); conditions: RealTime-Glo luminescence; series mostly up to 76.8 µM; also: nearly all actives have a fitted effect of over 50% in size
# Summary of the method: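 Cell number in HepG2 cultures estimated from NanoLuc luminescence generated by metabolic reduction of a prosubstrate by living cells. The homogeneous, nonlytic format allowed repeated reads at 0, 8, 16, 24, 32 and 40 h of compound exposure.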
# [8] = qHTS RealTime-Glo MT Cell Viability Assay in HEK293 cells - 32 hour (AID 1224868); conditions: RealTime-Glo luminescence; series mostly up to 76.8 µM; also: nearly all actives have a fitted effect of over 50% in size; also: potency is read from the fitted curve at half-maximal effect; as to activity change, negative = cytotoxic: top concentration of the series differs between compounds
# Summary of the method: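 Homogeneous bioluminescent viability format in HEK293 cells (600 cells/well). Following 5 h at 37 C/5% CO2, 23 nL compound was pintooled; the signal was measured repeatedly during 40 h incubation.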
# [9] = A CellTox Green Cytotoxicity Assay to monitor cytotoxicity in HEK293 cells - 0 hour (AID 1224869); conditions: CellTox Green fluorescence; series mostly up to 76.8 µM; also: nearly all actives have a fitted effect of over 50% in size
# Summary of the method: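 Seeding of HEK293 cells together with cytotoxicity dye preceded a 5 h incubation at 37 C/5% CO2. Test compounds in DMSO were then added and fluorescence monitored across 40 h.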
# [10] = qHTS RealTime-Glo MT Cell Viability Assay in HepG2 cells - 40 hour (AID 1224870); conditions: RealTime-Glo luminescence; series mostly up to 76.8 µM; also: nearly all actives have a fitted effect of over 50% in size
# Summary of the method: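 Real-time viability: cells seeded at 600 per well together with NanoLuc and cell-permeant prosubstrate, compounds added after 5 h incubation. Luminescence tracked at 0, 8, 16, 24, 32 and 40 h of exposure.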
SMILES,Potency [1],Potency [2],outcome [3],Potency [4],Potency [5],"activity change, positive = activation [6]",Potency [7],Potency [8],Potency [9],Potency [10],"activity change, negative = cytotoxicity [1]",activation (H2AX phosphorylation) [2],activation [3],"activity change, negative = cytotoxicity [4]","activity, negative = inhibition [5]","activity change, negative = cytotoxicity [7]","activity change, negative = cytotoxic [8]",cytotoxicity [9],"activity change, negative = cytotoxic [10]"
CCS(=O)(=O)CCSP(=O)(OC)OC,inactive,inactive,inactive,inactive,inactive,13.8%,inactive,inactive,inactive,inactive,,,,,,,,,
COc1cc(OC)nc(Sc2cccc(Cl)c2C(=O)O)n1,inactive,inactive,inactive,inactive,inactive,0.33%,inactive,inactive,inactive,inactive,,,,,,,,,
O=CNC(N1CCN(C(NC=O)C(Cl)(Cl)Cl)CC1)C(Cl)(Cl)Cl (stereo not given),inactive,inactive,inactive,inactive,inactive,2.23%,inactive,inactive,inactive,inactive,,,,,,,,,
COC(=O)c1ccccc1S(=O)(=O)NC(=O)N(C)c1nc(C)nc(OC)n1,inactive,inactive,inactive,inactive,inactive,6.39%,inactive,inactive,inactive,inactive,,,,,,,,,
CN1CCC(O)(c2ccc(F)cc2)C(C(=O)c2ccc(F)cc2)C1 (stereo not given),inactive,inactive,inactive,inactive,inactive,0.426% [at 42.5 µM],inactive,inactive,inactive,,,,,,,,,,
CC(C)(C)NCC(O)c1cc(Cl)c(N)c(Cl)c1 (stereo not given),inactive,inactive,inactive,inactive,inactive,6.3% [at 42.5 µM],inactive,inactive,inactive,inactive,,,,,,,,,
CC(=O)Nc1cc([As](=O)(O)O)ccc1O,inactive,inactive,inactive,inactive,inactive,-16.7% [at 42.5 µM],inactive,inactive,inactive,inactive,,,,,,,,,
CC1(C)C(=O)NC(=O)NC1=O,inactive,inactive,inactive,inactive,inactive,-0.272%,inactive,inactive,inactive,inactive,,,,,,,,,
CCCCN(CCCCO)N=O,inactive,inactive,inactive,inactive,inactive,-8.16%,inactive,inactive,inactive,inactive,,,,,,,,,
Cc1nnc2n1-c1sc(CCC(=O)N3CCOCC3)cc1C(c1ccccc1Cl)=NC2,inactive,inactive,inactive,inactive,inactive,1.19% [at 42.5 µM],inactive,inactive,inactive,inactive,,,,,,,,,
N#CCBr,inactive,inactive,inactive,inactive,inactive,0.914%,inactive,inactive,inactive,inactive,,,,,,,,,
ClCCOCOCCCl,inactive,inactive,inactive,inactive,inactive,-2.74%,inactive,inactive,inactive,inactive,,,,,,,,,
N#CCNCC#N,inactive,inactive,inactive,inactive,inactive,2.04%,inactive,inactive,inactive,inactive,,,,,,,,,
CCC(C)n1c(=O)[nH]c(C)c(Br)c1=O (stereo not given),inactive,inactive,inactive,inactive,inactive,-4.95%,inactive,inactive,inactive,inactive,,,,,,,,,
CCCCCCBr,inactive,inactive,inactive,inactive,inactive,0.352%,inactive,inactive,inactive,inactive,,,,,,,,,
COc1cc(C[C@@H](C)N)c(OC)cc1C,inactive,inactive,inactive,inactive,inactive,-3.22%,inactive,inactive,inactive,inactive,,,,,,,,,
CCNc1nc(NC(C)C)nc(OC)n1,inactive,inactive,inactive,inactive,inactive,-0.534%,inactive,inactive,inactive,inactive,,,,,,,,,
CCOC(=O)C1(c2ccccc2)CCN(CCc2ccc(N)cc2)CC1,inactive,inactive,inactive,inactive,inactive,-11.7% [at 42.5 µM],inactive,inactive,inactive,inactive,,,,,,,,,
CCS(=O)(=O)C(C)(C)S(=O)(=O)CC,inactive,inactive,inactive,inactive,inactive,3.77% [at 42.5 µM],inactive,inactive,inactive,inactive,,,,,,,,,
CC(Cl)(Cl)[N+](=O)[O-],inactive,inactive,inactive,inactive,inactive,2.67%,inactive,inactive,inactive,inactive,,,,,,,,,
ClCCCN1CCN(c2cccc(Cl)c2)CC1,inactive,inactive,inactive,inactive,inactive,-4.21% [at 42.5 µM],inactive,inactive,inactive,inactive,,,,,,,,,

SMILES,Potency [1],Potency [2],outcome [3],Potency [4],Potency [5],"activity change, positive = activation [6]",Potency [7],Potency [8],Potency [9],Potency [10],"activity change, negative = cytotoxicity [1]",activation (H2AX phosphorylation) [2],activation [3],"activity change, negative = cytotoxicity [4]","activity, negative = inhibition [5]","activity change, negative = cytotoxicity [7]","activity change, negative = cytotoxic [8]",cytotoxicity [9],"activity change, negative = cytotoxic [10]"
O=NN1CCN(N=O)CC1,inactive,inactive,inactive,inactive,inactive,3%,inactive,inactive,inactive,inactive,,,,,,,,,
CCOC(=O)CP(=O)(OCC)OCC,inactive,inactive,inactive,inactive,inactive,4.99%,inactive,inactive,inactive,inactive,,,,,,,,,
CC1(C)COP(Oc2ccccc2)OC1,inactive,inactive,inactive,inactive,inactive,6.55%,inactive,inactive,inactive,inactive,,,,,,,,,
CNC(=O)N(C)c1nc2ccccc2s1,inactive,inactive,inactive,inactive,inactive,89.8% (active),inactive,inactive,inactive,inactive,,,,,,,,,
C[C@]12CC[C@H]3[C@@H](CCC4=CC(=O)CC[C@@]43C)[C@@H]1CC[C@@H]2C(=O)O,inactive,inactive,inactive,inactive,inactive,-8.07% [at 42.5 µM],inactive,inactive,inactive,inactive,,,,,,,,,
N#Cc1c(Cl)cccc1Cl,inactive,inactive,inactive,inactive,inactive,7.33%,inactive,inactive,inactive,inactive,,,,,,,,,
NC(=O)O,inactive,inactive,inactive,inactive,inactive,-1.74%,inactive,inactive,inactive,inactive,,,,,,,,,
CCC(Cl)[N+](=O)[O-] (stereo not given),inactive,inactive,inactive,inactive,inactive,-7.71%,inactive,inactive,inactive,inactive,,,,,,,,,
CCC#N,inactive,inactive,inactive,inactive,inactive,0.336%,inactive,inactive,inactive,inactive,,,,,,,,,
CCN(CC)CCOC(=O)C(C)(c1ccccc1)c1ccccc1,inactive,inactive,inactive,inactive,inactive,0.519% [at 42.5 µM],inactive,inactive,inactive,inactive,,,,,,,,,
CC1=C(C(=O)O)N2C(=O)[C@@H](N)[C@H]2SC1,,,,,,3.36% [at 19 µM],,,,,0.296% [at 15.8 µM],-1.16% [at 31.6 µM],-0.576% [at 15.8 µM],-3.1% [at 31.6 µM],6% [at 19 µM],0.806% [at 15.8 µM],1.51% [at 15.8 µM],-3.35% [at 15.8 µM],1.44% [at 15.8 µM]
Fc1ccc(C2(Cn3cncn3)OC2c2ccccc2Cl)cc1 (stereo not given),inactive,inactive,inactive,inactive,48.6 µM (active),-40.8%,inactive,43.6 µM (active),inactive,inactive,,,,,,,,,
CC(=O)CCc1ccc2c(c1)OCO2,inactive,inactive,inactive,inactive,inactive,-0.0233%,inactive,inactive,inactive,inactive,,,,,,,,,
CNC(=O)Oc1ccccc1C1OCCO1,inactive,inactive,inactive,inactive,inactive,4.32%,inactive,inactive,inactive,inactive,,,,,,,,,
CCCCC(=O)Cl,inactive,inactive,inactive,inactive,inactive,-5.15%,inactive,inactive,inactive,inactive,,,,,,,,,
C[N+](=O)[O-],inactive,inactive,inactive,inactive,inactive,6.34%,inactive,inactive,inactive,inactive,,,,,,,,,
COCC(=O)N(c1c(C)cccc1C)N1CCOC1=O,inactive,inactive,inactive,inactive,inactive,0.713%,inactive,inactive,,inactive,,,,,,,,,
COC(=O)C(C)Oc1ccc(Oc2ccc(Cl)cc2Cl)cc1 (stereo not given),inactive,inactive,inactive,inactive,,-14.6%,inactive,inactive,inactive,inactive,,,,,,,,,
CSc1ccc(C(=O)C(C)(C)N2CCOCC2)cc1,inactive,inactive,inactive,inactive,,-13.8%,inactive,inactive,inactive,inactive,,,,,,,,,
CC1CCCCC1NC(=O)Nc1ccccc1 (stereo not given),inactive,inactive,inactive,inactive,inactive,4.71%,inactive,,inactive,inactive,,,,,,,,,
